Bioassay records as filed in PubChem BioAssay.
Shown are actives, neighbours in structure and some others; about 1.3% of the full set was active somewhere.
EPAC2 ag: qHTS for Agonist of cAMP-regulated guanine nucleotide exchange factor 4 (EPAC2): primary screen. Rap guanine nucleotide exchange factor 4 (Homo sapiens), Q8WZA2. EPAC2 activation, biochemical qHTS; response scale: 100% = 6.5 mM cAMP response. Potency, µM (titrated, usually from 154 µM), for inactives: at the top dose activation, usual class: activators. actives 0.079% (n = 360,000); further: nearly all actives have a fitted effect of over 50% in size
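Readout is BODIPY fluorescence (480 nm excitation, 540 nm emission), which falls as labeled GDP is exchanged off Rap1B. EPAC2 at 100 nM acted on 250 nM RAP1B-BODIPY-GDP with 50 uM GDP present.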
BRCA1 expr act: qHTS Assay to Identify Small Molecule Activators of BRCA1 Expression; MCF7-BRCA1-FFLuc reporter, luminescence, 48 h; response scale: scaled: vehicle 0%, 10 µM genistein 100%; Potency, µM (highest dose often 46.1 µM), without a hit: at the top dose activation, usual class: activators; actives 1.1% (n = 380,000); AID 624202, 2012; further: nearly all actives have a fitted effect of over 80% in size
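MCF7-BRCA1-FFLuc cells, 2000/well in phenol-red-free MEM, attached 2 h then treated 48 h at 37 C. Luciferase luminescence read 15 min after reagent; normalized to genistein maximum activation (10microM) and DMSO, concentration-response fitted.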
EPAC2 antag: qHTS for Antagonist of cAMP-regulated guanine nucleotide exchange factor 2 (EPAC2): primary screen. actives 0.18% (n = 360,000). Potency, µM (highest dose often 114 µM), inactives show top-dose activity, negative = inhibition, actives largely listed as inhibitors. EPAC2 GEF exchange of Rap1B-BODIPY-GDP, fluorescence; further: on the % scale 0 is the no-effect control and ±100 the full control effect; nearly all actives have a fitted effect of over 45% in size
EPAC1 antag: qHTS for Antagonist of cAMP-regulated guanine nucleotide exchange factor 3 (EPAC1): primary screen. EPAC1 GEF assay, Rap1b-BODIPY-GDP exchange fluorescence. actives 0.14% (n = 360,000). Potency, µM (highest dose often 115 µM), for the others: top-dose activity change, negative = inhibition, usual class: inhibitors;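 further: plate controls were vehicle for no effect and positive control for full effect; nearly all actives have a fitted effect of over 50% in size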
EPAC1 agonist: qHTS for Agonist of cAMP-regulated guanine nucleotide exchange factor 3 (EPAC1): primary screen. actives 0.073% (n = 360,000). EPAC1 agonist qHTS, biochemical assay; response scale: 100% = response to 6.5 mM cAMP. Potency, µM (top dose mostly 154 µM), for inactives: at the highest dose activation, most hits filed as activators. AID 720707, 2013; further: nearly all actives have a fitted effect of over 60% in size
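EPAC1 100 nM, Rap1B–BODIPY-GDP 250 nM, unlabeled GDP 50 uM; compound titration; 5 min RT; kinetic read ex480/em540 at 5-min intervals ×30 min; data normalized to 6.5 mM cAMP agonist control.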
RGS4 inh: Inhibitors of Regulator of G Protein Signaling (RGS) 4: qHTS; actives 0.039% (n = 390,000); Transcreener GDP fluorescence polarization, RGS4-accelerated GTP hydrolysis; Potency, µM (titrated, usually from 114 µM), inactives show top-dose activity change, negative = inhibition, actives largely listed as inhibitors; Regulator of G-protein signaling 4 (Homo sapiens), P49798; further: on the % scale 0 is the no-effect control and ±100 the full control effect; nearly all actives have a fitted effect of over 75% in size
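MLSMR compounds (23 nl, pin-transferred) preincubated 10 min at room temperature with a 500nM (2x) first reagent, then RGS4 at 900nM (2x) plus Transcreener GDP mix added; fluorescence polarization (620/688 nm) read before and after 90 min at 30 °C.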
* = called active by the depositor; [ ] = dose if it differs, or a comment. The call rests on the fitted dose curve; in most records, active means well fitted curve in the direction sought with a large enough effect; inconclusive means small, poorly fitted or top-dose-only effect, or another doubt; inactive means no such curve, though single readings can be large; an effect the other way counts as inactive or inconclusive. Potency means the concentration at half of the fitted maximal effect.

Screening CN(Cc1cc(-c2ccccc2)on1)C(=O)c1cc(COc2c(F)cccc2F)on1 returned EPAC2 ag 5%, BRCA1 expr act 11µM*, EPAC2 antag -3%, EPAC1 antag -18%, EPAC1 agonist 2% and RGS4 inh 5%[11.4 µM].
For CCOc1ccc(CCNC(=O)c2ccc3nc(CC)c(CC)nc3c2)cc1 the results were EPAC2 ag -2%, BRCA1 expr act 9%, EPAC2 antag -5%, EPAC1 antag -12%, EPAC1 agonist 4% and RGS4 inh -20%[56.9 µM].
Cc1cccc(/C=N/NC(=O)NC23CC4CC(CC(C4)C2)C3)n1 was read as EPAC2 ag -1%, BRCA1 expr act 40%, EPAC2 antag 4%, EPAC1 antag 20%, EPAC1 agonist -6% and RGS4 inh 3%.
For Clc1ccc(-c2cc3ccccc3nc2N2CCOCC2)cc1 the results were EPAC2 ag 7%, BRCA1 expr act -18%, EPAC2 antag 56µM*, EPAC1 antag -28%, EPAC1 agonist 9% and RGS4 inh inconclusive.
COc1ccc(/C=C2/SC(=S)N(NS(=O)(=O)c3ccccc3)C2=O)cc1 was read as EPAC2 ag 7%, BRCA1 expr act -1%, EPAC2 antag inconclusive, EPAC1 antag inconclusive, EPAC1 agonist -9% and RGS4 inh -42%.
Screening O=C(Nc1cccnc1)c1ccc(Cl)c(Cl)c1 returned EPAC2 ag 1%, BRCA1 expr act -17%, EPAC2 antag 15%, EPAC1 antag -5%, EPAC1 agonist 3% and RGS4 inh -1%.
C=CCn1c(NS(=O)(=O)c2ccccc2)c(S(=O)(=O)c2ccc(C)cc2)c2nc3ccccc3nc21 was read as EPAC2 ag -7%, BRCA1 expr act -88%, EPAC2 antag inconclusive, EPAC1 antag inconclusive, EPAC1 agonist 4% and RGS4 inh -43%.
Screening c1ccc2oc(-c3[nH]ncc3CN3CCSCC3)cc2c1 returned EPAC2 ag -1%, BRCA1 expr act 0%, EPAC2 antag -8%, EPAC1 antag -21%, EPAC1 agonist -3% and RGS4 inh 13%.
`COC(=O)c1sc(-c2cccs2)cc1N` gave EPAC2 ag 3%, BRCA1 expr act 13µM*, EPAC2 antag -9%, EPAC1 antag -2%, EPAC1 agonist -5% and RGS4 inh -17%.
For Cc1ccc(-c2noc(C3CCCCC3)n2)cc1 the results were EPAC2 ag 11%, BRCA1 expr act 10µM*, EPAC2 antag 0%, EPAC1 antag 2%, EPAC1 agonist -1% and RGS4 inh 0%.
`COC(=O)c1c(C)c2c(C)cc3ccccn3c-2c1C(=O)OC` gave EPAC2 ag -9%, BRCA1 expr act -17%, EPAC2 antag 11µM*, EPAC1 antag 2%, EPAC1 agonist -6% and RGS4 inh 13%.
